This is an account of results in PubChem BioAssay AID620 (Sanford-Burnham Center for Chemical Genomics, 2007).

In all, about 87,000 compounds went through this assay and about 360 (0.41%) were called active. Many of the other results were omitted from the sample, so actives are more common in it than they were. A number with no mark means an inactive call. Rule as the data show it: active = cytotoxicity above about 50%; inactive = the rest.

This experiment can be described thus: HT1080 cell viability loss – fluorescence readout (AID 620).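 Also: cells exposed to compound overnight then 4 h with Alamar Blue; 0% = vehicle DMSO and 100% = killing control.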 The note with it: at 10 µM, hits give high values.
For the molecule `C[C@H]1CCCC(=O)CCC/C=C/c2cc(O)cc(O)c2C(=O)O1`, the cytotoxicity is -0.7%.

In the case of `C[C@H]1CCC[C@@H](O)CCC/C=C/c2cc(O)cc(O)c2C(=O)O1`, the cytotoxicity was 12.8%.

`C[C@H]1CCC/C=C/C2C[C@H](O)CC2[C@H](O)/C=C/C(=O)O1` (stereo not given in full): the cytotoxicity is 83.3% (active).

Turning to `CCOC(=O)c1c(C)n(CCN2CCN(C)CC2)c2ccc(OC)cc12`, the cytotoxicity was 9.6%.

As for `CCOC(=O)C1SC2(C(F)F)CC1(O)c1c(c(OC)c3occc3c1OC)O2` (stereo not given), the cytotoxicity is 5.2%.

On to `Cc1cccc(-n2c(O)c(C=NCCCN3CCOCC3)c(=O)[nH]c2=O)c1C`, for which the cytotoxicity was -0.3%.

On to `O=c1[nH]c2ccccc2n1C1CCN(CCCC(c2ccc(F)cc2)c2ccc(F)cc2)CC1`, for which the cytotoxicity is 91.3% (active).

Regarding `CC1=CC(=C2C(=O)NC(=S)NC2=O)C=C(C(F)(F)F)N1C`, the cytotoxicity is 1.5%.

With `CON(C)C(=O)Nc1ccc(Cl)cc1`, the cytotoxicity is 1.8%.

On to `O=C(Nc1ccc(Cl)cc1)Nc1nccs1`, for which the cytotoxicity is 61.1% (active).

Take `CCN(CC)c1ccc(N=Cc2c(O)n(-c3ccc(OC)cc3)c(=O)[nH]c2=O)cc1`: the cytotoxicity was 0.4%.

With `O=C1CN=C(c2ccccc2)c2oc3ccc(Br)cc3c2N1`, the cytotoxicity was 8.1%.

`CCOP(=O)(C#CC(C)(C)C)C(O)(c1ccccc1)C(F)(F)F` (stereo not given): the cytotoxicity was 6.8%.

For `O=C(CN1C2CCC1CC(O)(c1cccnc1)C2)Nc1ccc2c(c1)OCO2` (stereo not given), the cytotoxicity is 2.5%.

For the molecule `Cc1nc2c(=O)n(C)c(=O)nc-2n(C)n1`, the cytotoxicity is 103% (active).

For `COC(=O)[C@@H]1[C@@H](C(=O)OC)C2(c3ccccc3-c3ccccc32)N(c2ccc(Cl)cc2)N1C#N`, the cytotoxicity is 2.6%.

As to `COc1ccc(C2C(C(=O)N3CCC4(CC3)OCCO4)c3cc(OC)c(OC)cc3C(=O)N2C)cc1` (stereo not given), the cytotoxicity is -12.7%.

Turning to `CCCCn1c(=O)c(C(=O)NCc2ccncc2)c(O)c2ccccc21`, the cytotoxicity was 4.9%.

As for `C=CCn1c(O)c(C=NCCCOc2ccc(CC)cc2)c(=O)[nH]c1=S`, the cytotoxicity was -6.1%.

Consider `COc1cccc(OC)c1C1=NCC(=O)Nc2c1oc1ccc(Br)cc21`, for which the cytotoxicity was 64.8% (active).

Take `O=c1c2ccccc2[nH]c(=S)n1-c1ccc2c(c1)OCO2`: the cytotoxicity is -0.8%.

For `CCC(=NCCc1c[nH]c2ccccc12)c1c(O)n(C)c(=O)n(C)c1=O`, the cytotoxicity was 3.2%.

For the molecule `CCC(=NC1CC1)c1c(O)n(C2CCCCC2)c(=O)[nH]c1=O`, the cytotoxicity is 15.1%.

On to `CCOC(=O)C1C(=O)NC23CCCC2C1c1ccccc1O3` (stereo not given), for which the cytotoxicity is 13.5%.

On to `COC(=O)C1CN(C#N)N(c2ccc(Cl)cc2)C12c1ccccc1-c1ccccc12` (stereo not given), for which the cytotoxicity was 84.3% (active).

`COC(=O)CC1NC2CCCCC2NC1=O` (stereo not given): the cytotoxicity is 3.2%.

Turning to `COc1ccccc1N1C(=O)NC(=O)C(CCc2ccncc2)(CCc2ccncc2)C1=O`, the cytotoxicity was -6.4%.

With `OC1(CN2CCOCC2)C2CC3CC(C2)CC1C3` (stereo not given), the cytotoxicity is -20.1%.

With `CCCN1CC(C)C(OC(C)=O)(c2ccccc2)CC1C` (stereo not given), the cytotoxicity is 1.2%.

Turning to `COc1ccc(CCNC(C)CCc2ccc(OC)cc2)cc1` (stereo not given), the cytotoxicity was -9.1%.

Regarding `COC(=O)C[C@]1(C(=O)OC)CN(C#N)N(c2ccc(Cl)cc2)C12c1ccccc1-c1ccccc12`, the cytotoxicity is 93.9% (active).

As for `c1cc2n(c1)-c1c(ccc3c1OCO3)CNC2c1ccc2c(c1)OCO2` (stereo not given), the cytotoxicity was 3.4%.

In the case of `COc1ccc(C2NCc3ccc4c(c3-n3cccc32)OCO4)cc1O` (stereo not given), the cytotoxicity is 67.8% (active).

On to `COc1ccc(C2NCc3ccc4c(c3-n3cccc32)OCO4)cc1OC` (stereo not given), for which the cytotoxicity is -2.8%.

`O=C1CC(N2CCC(n3c(=O)[nH]c4ccccc43)CC2)C(=O)N1c1ccc(F)cc1` (stereo not given): the cytotoxicity was 2%.

On to `CC(=O)c1cccc(NC2=NCC(C)S2)c1` (stereo not given), for which the cytotoxicity is 1.4%.

Turning to `O=C1CC(N2CCC(n3c(=O)[nH]c4ccccc43)CC2)C(=O)N1Cc1ccccc1` (stereo not given), the cytotoxicity is 13.4%.

Consider `CC(C)CCP(=O)(O)c1ccccc1`, for which the cytotoxicity was 0.8%.

As to `CCC(=Nc1ccc2c(c1)CCC2)c1c(O)n(C2CCCCC2)c(=O)[nH]c1=O`, the cytotoxicity was -1.6%.

With `CC(=O)Nc1ccc(S(=O)(=O)NC(CC(=O)N2CCC3(CC2)OCCO3)C(C)C)cc1` (stereo not given), the cytotoxicity is 4.2%.
